Experimental data reported in PubChem BioAssay (NCI).
The panel holds about 79,000 compounds, 15% with a hit somewhere; the sample as a whole holds those more often. The source made the active and inactive calls. Cut-off read from the data, not from the text of the source: active = growth inhibition above about 70%; inactive = the rest.

How the values were obtained:
[1] = NCI Yeast Anticancer Drug Screen. Data for the rad52 strain (AID 147);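 note: 0% = growth of vehicle-treated control cultures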; details: S. cerevisiae rad52 mutant growth inhibition, active compounds read high
In short: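 Screen used a yeast mutant impaired in DNA repair. After compound exposure, growth was measured. Values reflect inhibition compared with vehicle-treated cells.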

[2] = NCI Yeast Anticancer Drug Screen. Data for the wt1 strain (AID 149);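 note: 0% = growth of vehicle-treated wt1 cultures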; details: S. cerevisiae wt1 strain (SPY 50644) growth inhibition, active compounds read high
In short: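 Compounds are added to wt1 yeast cultures. Growth is then measured. Inhibition is expressed relative to vehicle-treated controls.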

[3] = NCI Yeast Anticancer Drug Screen. Data for the rad50EPP+ strain (AID 151);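 note: 0% = growth of vehicle-treated control cultures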; details: S. cerevisiae rad50 mutant strain, active compounds read high
In short: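 Exposing the rad50EPP+ strain to each compound, growth was compared with vehicle-only cultures to give inhibition.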

[4] = NCI Yeast Anticancer Drug Screen. Data for the mgt1 strain (AID 153); details: S. cerevisiae mgt1 mutant growth inhibition, active compounds read high
In short: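 Genetically defined yeast (mgt1) treated with compound; inhibition of growth expressed against vehicle-treated controls.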

[5] = NCI Yeast Anticancer Drug Screen. Data for the rad50 strain (AID 155);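 note: 0% = growth of vehicle-only cultures of the same strain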; details: S. cerevisiae rad50 strain growth inhibition, active compounds read high
In short: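 Inhibition values express reduced yeast growth in compound-treated cultures relative to vehicle-treated controls.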

[6] = NCI Yeast Anticancer Drug Screen. Data for the mec2-1 strain (AID 157); details: S. cerevisiae mec2-1 strain, active compounds read high
In short: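 Readout is yeast growth inhibition, normalised to vehicle-treated controls, in the mec2-1 strain exposed to compound.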

[7] = NCI Yeast Anticancer Drug Screen. Data for the rad14 strain (AID 159);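 note: 0% = growth of vehicle-treated control cultures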; details: S. cerevisiae rad14 strain growth inhibition, active compounds read high
In short: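 A mutant yeast strain defective in DNA damage repair is treated with compound; inhibition of its growth is scored against untreated, vehicle-exposed cultures.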

[8] = NCI Yeast Anticancer Drug Screen. Data for the sgs1 mgt1 strain (AID 161);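 note: 0% = growth of cultures given vehicle only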; details: S. cerevisiae sgs1 mgt1 strain, active compounds read high
In short: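 Percent growth inhibition was derived by comparing compound-exposed mutant yeast with vehicle-exposed cultures. The strain carries alterations in DNA damage repair.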

[9] = NCI Yeast Anticancer Drug Screen. Data for the CLN2oe strain (AID 163);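 note: 0% = growth of vehicle-only control cultures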; details: S. cerevisiae CLN2oe strain, active compounds read high
In short: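 Values reflect how much compound exposure reduced yeast growth, referenced to vehicle-exposed cells. Assay organism is a strain with a defined genetic change affecting cell-cycle control.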

[10] = NCI Yeast Anticancer Drug Screen. Data for the cln2 rad14 strain (AID 165);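 note: 0% = growth equal to vehicle treated cultures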; details: S. cerevisiae cln2 rad14 strain, active compounds read high
In short: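 Relative to vehicle controls, growth inhibition of compound-treated cln2 rad14 yeast was recorded.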

[11] = NCI Yeast Anticancer Drug Screen. Data for the bub3 strain (AID 167); details: S. cerevisiae bub3 mutant strain, active compounds read high
In short: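 Steps: expose the mutant yeast strain to compound; grow alongside vehicle-treated cultures; measure growth; express inhibition against the vehicle cultures.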

[12] = NCI Yeast Anticancer Drug Screen. Data for the wt2 strain (AID 169);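 note: 0% = growth of vehicle-treated yeast cultures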; details: S. cerevisiae wt2 strain growth inhibition, active compounds read high
In short: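 Values express reduction in yeast growth under compound treatment, referenced to vehicle-treated cells.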

[13] = NCI Yeast Anticancer Drug Screen. Data for the mlh1 strain (AID 171);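 note: 0% = growth of vehicle-treated control cultures of the same strain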; details: S. cerevisiae mlh1 strain growth inhibition, active compounds read high
In short: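 Steps: expose the defined-mutant yeast strain to compound; expose a parallel culture to vehicle; measure growth; express compound effect as inhibition relative to the vehicle culture.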

[14] = NCI Yeast Anticancer Drug Screen. Data for the mlh1 rad18 strain (AID 175); details: S. cerevisiae mlh1 rad18 strain growth inhibition, active compounds read high
In short: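 Test agents were incubated with a yeast strain of defined genotype (DNA damage repair defect). Inhibition of growth was derived by comparison with vehicle-exposed cultures.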

[15] = NCI Yeast Anticancer Drug Screen. Data for the rad18 strain (AID 177); details: S. cerevisiae rad18 mutant growth inhibition, active compounds read high
In short: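 A genetically defined yeast mutant impaired in DNA damage repair was treated with test compounds, then its growth was measured against cultures receiving vehicle alone.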

[16] = at 5.0 µM (retest, dose inferred, filed as 0.5)
[17] = at 50.0 µM (retest, dose inferred, filed as 5.0)

Measured: growth inhibition

CC(C)CN(CC(C)C)C(=O)c1ccc(Cl)c(Cl)c1
inactive: [1]; at 1.2 µM -4% | [1]; at 3.7 µM 0% | [1]; at 11.0 µM 6% | [2]; at 1.2 µM -3% | [2]; at 3.7 µM -3% | [2]; at 11.0 µM -3% | [2]; at 33.0 µM 63% | [3]; at 1.2 µM -2% | [3]; at 3.7 µM 0% | [3]; at 11.0 µM 2% | [3]; at 33.0 µM 6% | [3]; at 100.0 µM 3% | [4]; at 1.2 µM 2% | [4]; at 3.7 µM 2% | [4]; at 11.0 µM 1% | [4]; at 33.0 µM 21% | [5]; at 1.2 µM -2% | [5]; at 3.7 µM 4% | [5]; [16] -10% | [5]; at 11.0 µM 6% | [6]; at 1.2 µM -1% | [6]; at 3.7 µM 1% | [6]; [16] 6% | [6]; at 11.0 µM 0% | [7]; at 1.2 µM -2% | [7]; at 3.7 µM -1% | [7]; at 11.0 µM 9% | [7]; at 33.0 µM 31% | [8]; [16] -3% | [9]; at 1.2 µM 2% | [9]; at 3.7 µM 9% | [9]; at 11.0 µM 14% | [9]; at 33.0 µM 41% | [10]; [16] -29% | [10]; [17] 50% | [11]; at 1.2 µM 4% | [11]; at 3.7 µM 3% | [11]; [16] -18% | [11]; at 11.0 µM 8% | [11]; at 33.0 µM 25% | [11]; [17] 22% | [12]; at 1.2 µM -3% | [12]; at 3.7 µM -5% | [12]; at 11.0 µM -5% | [13]; at 1.2 µM 0% | [13]; at 3.7 µM 2% | [13]; at 11.0 µM 5% | [13]; at 33.0 µM 39% | [14]; [16] -17% | [15]; at 1.2 µM 0% | [15]; at 3.7 µM 4% | [15]; at 11.0 µM 5% | [15]; at 33.0 µM 66%
active: [1]; at 33.0 µM 82% | [1]; at 100.0 µM 98% | [2]; at 100.0 µM 98% | [4]; at 100.0 µM 98% | [5]; at 33.0 µM 85% | [5]; [17] 94% | [5]; at 50.0 µM 94.7% | [5]; at 100.0 µM 99% | [6]; at 33.0 µM 82% | [6]; [17] 76% | [6]; at 50.0 µM 98% | [6]; at 100.0 µM 99% | [7]; at 100.0 µM 99% | [8]; [17] 83% | [8]; at 50.0 µM 95.8% | [9]; at 100.0 µM 99% | [10]; at 50.0 µM 93.2% | [11]; at 50.0 µM 83% | [11]; at 100.0 µM 99% | [12]; at 33.0 µM 74% | [12]; at 100.0 µM 99% | [13]; at 100.0 µM 98% | [14]; [17] 96% | [14]; at 50.0 µM 97.5% | [15]; at 100.0 µM 99%
